# Values joined by “and” are separate entries in the source; they are usually repeats but may differ in a detail not shown here. Equal entries are not always repeated. In all, about 16,000 compounds went through this assay and about 2,600 (16%) were called active. Inconclusive results (about 20%) are left out. The call rests on the fitted dose curve; in most records, active means well fitted curve in the direction sought with a large enough effect; inconclusive means small, poorly fitted or top-dose-only effect, or effect the other way; inactive means no such curve, though single readings can be large or run the other way. These entries were drawn from the full list. Where a structure was tested more than once in an assay, its records may differ in their call.
# Target: Cytochrome P450 2D6 (Homo sapiens) (UniProt P10635)
# Test: Cytochrome panel assay with activity outcomes
# Settings: recombinant CYP, pro-luciferin dealkylation, luminescence, p450-cyp2d6; series mostly up to 57.1 µM
# On the % scale 0 is the no-effect control and ±100 the full control effect.
# Chain of Cytochrome P450 2D6 (Homo sapiens) (P10635 whole entry, looked up): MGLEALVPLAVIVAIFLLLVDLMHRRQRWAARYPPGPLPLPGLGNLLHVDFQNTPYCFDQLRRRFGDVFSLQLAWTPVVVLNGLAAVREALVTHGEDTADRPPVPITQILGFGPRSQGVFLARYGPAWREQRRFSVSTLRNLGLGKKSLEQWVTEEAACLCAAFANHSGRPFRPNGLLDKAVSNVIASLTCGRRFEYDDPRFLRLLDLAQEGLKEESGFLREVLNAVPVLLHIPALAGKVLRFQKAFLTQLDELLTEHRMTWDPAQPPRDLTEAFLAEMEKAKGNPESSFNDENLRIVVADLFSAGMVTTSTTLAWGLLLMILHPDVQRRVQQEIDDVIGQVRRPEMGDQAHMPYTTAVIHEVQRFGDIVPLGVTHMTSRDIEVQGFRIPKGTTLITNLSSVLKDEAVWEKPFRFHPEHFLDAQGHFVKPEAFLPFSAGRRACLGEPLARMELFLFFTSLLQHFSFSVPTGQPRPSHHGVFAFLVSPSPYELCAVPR
Compound,AC50,"activity, negative = inhibition"
Cc1cc(C)cc(-n2nnc(C(=O)NCc3ccccc3Cl)c2N)c1,inactive,–
CC(=O)NC(CCS(C)(=O)=O)C(=O)Nc1c(F)cccc1F (stereo not drawn),inactive,–
C/C(CC/C(C)=N/O)=N/O,–,8.85% [at 11.4 µM] (inactive)
Cc1cc(C)cc(N(C(=O)c2ccccn2)C(C(=O)NC2CCCCC2)c2cccs2)c1 (stereo not drawn),inactive,–
Nc1cc(C(=O)O)[nH]c(=O)n1,–,6.45% [at 11.4 µM] (inactive)
CC(C)(CO)N1CCN(C(=S)Nc2ccccc2)CC1,–,-13.1% [at 11.4 µM] (inactive)
CCc1nnc(NC(=O)CSc2nc3cc4c(cc3cc2C)OCCO4)s1,inactive,–
Clc1ccccc1-c1ccc2ncnc(NCc3cccnc3)c2c1,6.31 µM (active),–
Cc1ccc(C(CC(N)=O)c2ccco2)cc1 (stereo not drawn),inactive,–
C=C[C@H](N)CCC(=O)O,inactive,–
COc1ccc(-c2cc(C(=O)Nc3nc4c(C)cccc4s3)c3ccccc3n2)cc1OC,inactive,–
COC(=O)c1sc2ccccc2c1-n1cccc1C(=O)C(=O)Nc1ccc(Cl)cc1,inactive,–
COc1cccc(NC(=O)c2oc3ccccc3c2NC(=O)c2ccc3c(c2)OCO3)c1,inactive,–
O=C(N/N=C/c1ccc(Br)s1)c1ccccc1[N+](=O)[O-],inactive,–
COc1ccc(/C=N\NC(=O)O)cc1,–,12.1% [at 11.4 µM] (inactive)
COc1ccc2c(OC)c3ccoc3nc2c1OC,inactive,–
Cc1ccc(S(=O)(=O)N[C@H](C(=O)Oc2ccc3c(C(F)(F)F)cc(=O)oc3c2)c2ccccc2)cc1,inactive,–
C[C@]12CC3CC(N)(C1)C[C@@](C)(C3)C2,inactive and 316 nM (active),–
CCN1CCCC1CNC(=O)CCNC(=O)c1cc(OC)c(OC)c(OC)c1 (stereo not drawn),inactive,–
O=C(c1cnccn1)N1CCC2(CC1)CCN(C(c1ccccc1)c1ccccc1)CC2,3.98 µM (active),–
O=C(c1cnccn1)N1CCC[C@@]2(CCN(Cc3cc(C(F)(F)F)cc(C(F)(F)F)c3)C2)C1,3.16 µM (active),–
NC(=O)C1(N2CCCCC2)CCN(C(=S)Nc2ccc(Cl)cc2)CC1,inactive,–
NC(=O)c1cc[n+](CC2=C(C(=O)O)N3C(=O)[C@@H](NC(=O)[C@H](c4ccccc4)S(=O)(=O)[O-])[C@@H]3SC2)cc1,inactive,–
COCc1c(C(N)=O)nnn1-c1nonc1N,inactive,–
Clc1ccc(-c2csc(N3CCC(c4ccccc4)C3)n2)cc1 (stereo not drawn),inactive,–

Compound,AC50,"activity, negative = inhibition"
CC1(C)SC(=S)N(NC(=O)Nc2ccccc2)C1N(O)C(=O)Nc1ccccc1 (stereo not drawn),25.1 µM (active),–
COC(=O)c1ccc(NC(=O)c2ccccc2NS(=O)(=O)c2ccccc2)cc1,15.8 µM (active),–
Cc1ccc(NC(=O)c2sccc2SCc2cccc(C(F)(F)F)c2)cc1,inactive,–
COCCCNC(=O)CN(c1ccc(OC)cc1)S(=O)(=O)c1ccc(NC(C)=O)cc1,inactive,–
CC(C)OCCCN1C(=O)c2ccccc2C1C(=O)NC1CCCCC1 (stereo not drawn),inactive,–
O=C(Nc1nnc(C2CC2)s1)c1ccncc1,inactive,–
COc1ccc(N2C(=O)CCC(C(=O)O)C2c2ccc(F)cc2)cc1 (stereo not drawn),inactive,–
C[N+](C)([O-])CCC=C1c2ccccc2CCc2ccccc21,–,-5.43% [at 11.4 µM] (inactive)
O=C1NC(=S)N/C1=C/c1cccc([N+](=O)[O-])c1O,inactive,–
COc1ccc(-n2c(=O)c(-c3ccccc3)nc3cnc(N4CCOCC4)nc32)cc1,inactive,–
Cc1ccc(OC(=O)c2ccc(N3CCOCC3)c([N+](=O)[O-])c2)cc1,inactive,–
O=C(c1ccco1)N1CCC2(CC1)CCN(c1ccc(-c3ccccc3)cc1)CC2,inactive,–
COc1ccccc1NC(=O)N1CCCC1C(=O)NCc1ccc2c(c1)OCO2 (stereo not drawn),14.1 µM (active),–
CS(=O)(=O)N1CCC2(CCN(c3cccc(-c4ccccc4)c3)CC2)CC1,inactive,–
Cc1ccc2c(c1)N(CCC(=O)NCC1CCCO1)C(=O)CO2 (stereo not drawn),inactive,–
O=C1c2ccccc2C(=O)N1C[C@]1(C(=O)O)NCCS1(=O)=O,–,7.33% [at 11.4 µM] (inactive)
CC1(C)CC(=O)C2=C(C1)Nc1cc3c(cc1C2c1ccc(F)cc1)OCO3 (stereo not drawn),7.08 µM (active),–
COc1ccc(-c2ccc(=O)n(CC(=O)Nc3nnc(C(C)C)s3)n2)cc1OC,inactive,–
CCOC(=O)c1sc(NC(=O)CSc2nc(C)cc(C)n2)c(C#N)c1C,inactive,–
O=C(c1ccc2ncsc2c1)N1CCN(c2ccc(O)cc2)CC1,inactive,–
CC(C)C(=O)N[C@@H]1CCCN1C(=O)/C=C\c1ccccc1,–,-16.8% [at 11.4 µM] (inactive)
CCOC(=O)N1CCN(C(=O)c2ccc(NC(C)=O)cc2)CC1,inactive,–
CCN1CCN(CCC(=O)Nc2cccc(OC)c2)CC1,inactive,–
CN1CCN(c2ncc3ncc(=O)n(C[C@H]4CCCO4)c3n2)CC1,inactive,–
CCc1cc2c(nc1CC)CCN(CC/C(C)=N/O[C@@H]1O[C@H](COC(C)=O)[C@H](OC(C)=O)[C@H](OC(C)=O)[C@H]1OC(C)=O)C2,3.98 µM (active),–

Compound,AC50,"activity, negative = inhibition"
Cc1ccc(CNc2nc(N)c([N+](=O)[O-])c(Nc3ccc(F)cc3)n2)cc1,inactive,–
O=C(Nc1ccccc1)N1CCSc2cc(Cl)ccc21,inactive,–
CN1CCN(c2ccnc(-c3cccc(NS(C)(=O)=O)c3)n2)CC1,inactive,–
Cn1c(=O)c(-c2cccc(C#N)c2)nc2cnc(Oc3ccccc3)nc21,inactive,–
Cc1noc(C)c1COc1ccc(C(=O)NCC2CCCO2)cc1 (stereo not drawn),inactive,–
O=C(N/N=C/c1cccc([N+](=O)[O-])c1)c1cc2c(ccc3ccccc32)o1,inactive,–
CCCc1nnc(SCC(=O)N2CCCC(C)C2)n1CC1CCCO1 (stereo not drawn),inactive,–
Cc1nc2cncnc2n(Cc2ccc(F)cc2)c1=O,inactive,–
Cc1nc2nc[nH]n2c(=O)c1NC(=O)CC12CC3CC(CC(C3)C1)C2,inactive,–
CC(C)(C)c1ccc(OCC(=O)NNC(=O)Cc2cccs2)cc1,inactive,–
CC(C)(C)c1ccc(C(=O)NCc2ccc(Cl)cc2)cc1,inactive,–
COc1ccc2nc(NC(C)=O)sc2c1,inactive,–
Cc1cccc(CSc2cccc3cccnc23)c1,inactive,–
COc1ccc(CCNc2cc(-c3ccccc3)nc3ncnn23)cc1,inactive,–
CN1CCC[C@@H](CC2c3ccccc3Sc3ccccc32)C1,0.316 µM (active),–
Nc1cc(N)nc(SCC(=O)NNC(=O)c2ccc(Cl)cc2)n1,inactive,–
O=C(O)c1sc2cc(C(F)(F)F)cnc2c1-c1ccccc1,inactive,–
Cn1c(C(N)=O)cnc1Sc1ncc(C(F)(F)F)cc1Cl,inactive,–
Cc1ccc(-n2nc3c(c2NC(=O)c2cccs2)CSC3)cc1,inactive,–
Cc1ccc(C(=O)C(OC(=O)CCC(=O)Nc2cccc(C)c2)c2ccccc2)cc1 (stereo not drawn),28.2 µM (active),–
COCC(=O)N1CCC2(CC1)CN(C(c1ccccc1)c1ccccc1)C2,2.51 µM (active),–
c1ccc(CSc2nnc3c4ccccc4c4ccccc4c3n2)cc1,–,-1.49% [at 11.4 µM] (inactive)
CCCS(=O)(=O)N1CCCC(C(=O)NCCCN2CCN(c3ccccc3F)CC2)C1 (stereo not drawn),10 µM (active),–
O=C(O)CC/C=C\CC[C@H]1[C@@H](N2CCCCC2)[C@@H](O)C[C@@H]1OCc1ccc(-c2ccccc2)cc1,inactive,–
COc1ccc(-n2c(=O)c(-c3ccc(F)cc3)nc3cncnc32)cc1,inactive,–

Compound,AC50,"activity, negative = inhibition"
O=C(NC12CC3CC(CC(C3)C1)C2)N1CCN(c2nc(-c3ccccc3)cs2)CC1,inactive,–
COc1ccc2[nH]cc(CCNc3ncnc4ccc(-c5c(C)noc5C)cc34)c2c1,6.31 µM (active),–
CCCS(=O)(=O)N1CCCC(C(=O)NCC2CCCO2)C1 (stereo not drawn),inactive,–
CCCn1nnnc1-c1cccc(Cl)c1,inactive,–
CON1C(=O)C(=O)N(OC)C2CCCCC21 (stereo not drawn),inactive,–
CN(C)S(=O)(=O)c1ccc(NC(=O)COC(=O)c2ccccn2)cc1,inactive,–
O=C(c1ccccc1)c1c[nH]c(C(=O)NCCCN2CCOCC2)c1,inactive,–
Cc1cc(C(=O)N[C@H](c2ccccc2)[C@@]2(C)C[C@@H]2[C@@H](C)C(=O)Nc2ccc3ccccc3c2)n(C)n1,0.0398 µM (active),–
CCC(=O)N1CCN(c2ccc(NC(=O)c3cccs3)cc2)CC1,inactive,–
CC1=NN(c2ccc(C)cc2C)C(=O)C1C(c1ccccc1)C1C(=O)N(c2ccc(C)cc2C)N=C1C (stereo not drawn),inactive,–
C=CCc1ccccc1OC[C@H](O)CNC(C)C,6.31 µM (active),–
Cc1ccc(OCC(=O)NNC(=O)c2cc3ccccc3o2)cc1,inactive,–
Nc1nc(NCc2ccccc2)nc(Nc2cccc(F)c2)c1[N+](=O)[O-],inactive,–
O=c1c(-c2ccc(F)c(F)c2)nc2cncnc2n1C1CC1,inactive,–
CC(Oc1ccc(O)cc1)(P(=O)(O)O)P(=O)(O)O,inactive,–
COc1cccc(-c2nccc(NCc3ccc(OC)cc3OC)n2)c1,12.6 µM (active),–
O=C(CCNS(=O)(=O)c1cccs1)N1CCc2ccccc2C1,12.6 µM (active),–
CCCCCOC(=O)CSc1nnc(-c2ccccc2)c(=O)[nH]1,inactive,–
CO/N=C(\C(=O)N[C@@H]1C(=O)N2C(C(=O)O)=C(COC(N)=O)CS[C@@H]12)c1ccco1,inactive,–
COc1cc(OC)c2nc(C)c3c(c2c1)N(c1ccc(O)cc1)CC3,3.16 µM (active),–
Cc1cc(=O)c2cc(Cl)ccc2[nH]1,inactive,–
O=C(O)c1cc2ccccc2c(Cc2cc3ccccc3c(C(=O)O)c2O)c1O (tested in a mixture with another compound),inactive,–
O=c1c(-c2cccs2)nc2cncnc2n1Cc1ccccc1,inactive,–
